Assay outcomes deposited in PubChem by University of Kansas High Throughput Screening Laboratory.
mHTT-CaM PPI inh – mutant huntingtin-calmodulin interaction inhibitors – biochemical, AlphaScreen, primary screen. P42858. AlphaScreen His-mHTT/GST-CaM binding, luminescence. inhibition, % at 15 µM. 190,000 tested, 3.6% active
Pf apPOL inh – Pf-apPOL inhibitors, biochemical, fluorescence; Recombinant Pf-apPOL, molecular beacon fluorescence, 1.5 h; Plasmodium falciparum apicoplast DNA polymerase (apPOL); 210,000 tested, 0.25% active; inhibition, % at 10 µM
Hits are given with their value; - = inactive; . = no result given; + = active, no number. The full list was thinned out, with hits kept by preference. Cut-off read from the data, not from the text of the source: active = inhibition above about 50%; inactive = the rest.

SMILES	mHTT-CaM PPI inh	Pf apPOL inh
Cc1ccc(-c2nc(C(=O)NC(C)C)c3n2CCCCC3)cc1	-	-
CCC(C)NC(=O)c1cnn2c(C)c(Cc3cccc(Br)c3)c(C)nc12 (centres undefined)	74.0	-
Cc1ccccc1NC(=O)C1CCc2nc(N3CCN(C(=O)C4CCC4)CC3)sc2C1 (centres undefined)	-	-
CCOCCCNC(=O)C1(C)CCC(=O)N1c1ccccc1F (centres undefined)	-	-
CCC(=O)Nc1cccnc1-c1ccc(C(=O)NC(C)CCc2ccccc2)cc1 (centres undefined)	-	-
Cc1cccc(N2CCN(C(=O)C3CCN(c4cncnc4N(C)C)CC3)CC2)c1C	51.8	-
NC(=S)N1N=C(c2ccccc2)CC1c1ccccc1 (centres undefined)	-	.
O=C(O)CCCN1C(=O)C(=O)C(=C(O)c2ccccc2)C1c1cccc([N+](=O)[O-])c1 (centres undefined)	-	-
COc1ccccc1N1CCN(CC(O)COC2CC3CCC2(C)C3(C)C)CC1 (centres undefined)	-	-
COc1cccc2ccc(C=C3Oc4cc(O)ccc4C3=O)nc12	-	62
c1ccc(Nc2nc(-c3ccccc3)[n+](-c3ccccc3)s2)cc1	-	-
N#CC1=C(N)N(c2ccccc2)C2=C(C(=O)CCC2)C1c1ccsc1 (centres undefined)	-	-
Cc1ccc(-c2cc(C(=O)N3CCN(c4ccc(F)cc4)CC3)ccn2)s1	74	-
NC(=O)C1CCN(C(=O)Cc2cc(-c3ccco3)on2)CC1	-	73
O=[N+]([O-])c1ccc2nc(/C=C/c3ccco3)[nH]c2c1	59.0	-
COc1ccccc1NS(=O)(=O)c1ccc(Cl)c(C(=O)Nc2ccc(Cl)cc2)c1	-	-
Cc1ccnc(NC(=O)c2cccc(Cl)c2)c1	-	-
CCCCOc1ccc(CNc2ccc3c(c2)OCO3)cc1	91.5	-
Cc1ccc2[nH]cc(CCN3CC(C(=O)Nc4ccccc4C)CC3=O)c2c1 (centres undefined)	-	-
CC(C)n1c(=O)c(N2CCN(C(=O)c3ccccc3)CC2)nc2ccncc21	-	-
CC(C)C1c2cccn2CCN1C(=O)NCc1ccc(F)cc1 (centres undefined)	-	-
CCOc1ccccc1C(=O)N1CCN(c2ccc(Cl)cc2)CC1	-	-
O=C(Nc1ccc(N2CCN(C(=O)c3ccccc3)CC2)nc1)C1CCCC1	-	-
Cc1cc(Cl)ccc1OC(C)C(=O)N1CCN(c2ccc([N+](=O)[O-])cc2)CC1 (centres undefined)	-	55
Cc1cccc(OCC(=O)N2CCCC2c2nc(-c3cccc(Cl)c3)no2)c1 (centres undefined)	78	-
SMILES	mHTT-CaM PPI inh	Pf apPOL inh
CCC(=O)N(C)CC(=O)N1N=C(c2ccc(C)c(C)c2)CC1c1ccccc1 (centres undefined)	56	-
COc1cccc(-c2nc(C3CCN(C(=O)Cc4cccs4)CC3)no2)c1	-	-
COc1ccc(C2=N/C(=C\c3cc(OC)ccc3OC)C(=O)O2)c(Br)c1	-	-
Cc1ccc(Cl)cc1N1CCN(CCCNC(=O)C2(n3cccc3)CCCCC2)CC1	86	-
O=C(NCc1ccco1)C1CCN(Cc2cc3ccccc3n2Cc2ccccc2)CC1	73	-
O=C(Nc1nnc(SCC(=O)N2CCc3ccccc32)s1)c1ccc([N+](=O)[O-])cc1	-	-
COC(=O)C1C2C=CC3(CN(c4cccc(C)c4)C(=O)C13)O2 (centres undefined)	66	-
O=C(C1COC2(CCCCC2)N1C(=O)c1ccccc1Cl)N1CCOCC1 (centres undefined)	-	-
COc1ccc2cc3cc(C(=O)Nc4ccc(Cl)cn4)oc3nc2c1	-	-
CC(C)(C)S(=O)(=O)c1ccc(NCCC2=CCCCC2)nn1	-	-
O=[N+]([O-])c1ccc(-c2csc(=Nc3ccccc3)n2CCO)cc1	-	-
COc1ccccc1NS(=O)(=O)c1ccc2[nH]c3c(c2c1)CCCCC3	97	-
COC(=O)c1ccc2occ(-c3oc4ccc(C(=O)OC)cc4c3O)c2c1	100.3	-
CC1CCN(CCNS(=O)(=O)c2cc(Br)cc3c2N(C(=O)C2CC2)CC3)CC1	-	-
Cc1csc(=NC(=O)c2ccccc2)n1Cc1ccco1	-	-
CCN(CC)CC(O)Cn1c(C)c(C)c2ccccc21 (centres undefined)	-	-
COCCCNC(=O)N1CCc2cn(CCOC)c3cccc(c23)C1	-	-
Cc1cc(C)cc(NC(=O)c2noc3c2CCCC3)c1	-	-
COc1cc(-c2nc3ccccn3c2N=Cc2cc([N+](=O)[O-])cc([N+](=O)[O-])c2O)ccc1O	-	-
Cc1ccc(C2CCCN2C(=O)Cc2ccc(F)cc2)cc1 (centres undefined)	-	-
O=C(COc1ccccc1C(=O)NC12CC3CC(CC(C3)C1)C2)NCc1ccco1	-	-
Cc1ccc2c3c(ccc2n1)NC1=C(C(=O)CCC1)C3c1cccnc1 (centres undefined)	-	-
O=C(Nc1ccc(I)cc1Cl)c1ccccc1F	-	-
CN1CCN(C2C3CC4CC(C3)CC2C4)CC1 (centres undefined)	-	-
CNc1cc(Nc2ccccc2)c2c3c(onc13)-c1ccccc1C2=O	98	-
SMILES	mHTT-CaM PPI inh	Pf apPOL inh
COc1cc(CN2COc3ccc4c(c3C2)OC(=Cc2ccccc2)C4=O)cc(OC)c1OC	-	-
COc1ccc(C2/C=C\CN(C(=O)Oc3ccc(C(F)(F)F)cc3)CC(=O)N2Cc2ccc(F)cc2)cc1 (centres undefined)	79	-
COc1ccc(CC(=O)N2CC3CC2CC3NC(=O)c2cccnc2)cc1Cl (centres undefined)	-	-
CCN1CCN(c2ncc3c(n2)CCN(Cc2ccccc2)C3)CC1	55	-
CC(=O)c1ccc(NC2=C(N3CCCC3)C(=O)c3ccccc3C2=O)cc1	85.7	-
C=CCn1c(=O)c(C(=O)Nc2ncccc2C)c(O)c2ccccc21	98.0	-
CC1=NN(c2ccc(C)c(C)c2)C(=O)/C1=C/c1ccc(N(C)C)c([N+](=O)[O-])c1	-	-
CC(C)c1noc(C2CCCCN2Cc2ccc(N(C)C)cc2)n1 (centres undefined)	53.9	-
O=C1C(=Cc2cc3cc(Br)ccc3o2)Oc2c1ccc(O)c2CN1CCN(CCO)CC1	60	-
Cn1cc(C(=O)Nc2ccc3c(c2)CCC3)c2ccccc2c1=O	50	-
c1ccc2c(CCc3ccncc3)c[nH]c2c1	-	-
COc1cc(CN2CCCC2c2cc(C)no2)ccc1OC(C)C (centres undefined)	-	-
O=C(Nc1cc(-c2cccs2)no1)c1ccc(F)cc1	-	-
O=C(Nc1cc(-c2ccccn2)no1)c1ccccn1	100	-
O=C(COc1ccc(Cl)cc1)Nc1ccc(-c2ccc(N3CCCC3)nn2)cc1	-	-
COCC1CCN(C(=O)c2cccnc2N2CCNC(c3ccccc3)C2)CC1 (centres undefined)	-	-
CS(=O)(=O)Oc1ccc2c(c1)OC(=Cc1c(Cl)cccc1Cl)C2=O	-	-
O=CNC1CCCc2c1[nH]c1ccc(OCc3ccccc3)cc21 (centres undefined)	53.1	-
Cc1scc2nc(C(=O)Nc3ccccc3)nc(N3CCCC3)c12	-	-
